# In PubChem BioAssay (EPA / NIEHS):
# “And” between values parts separate entries of the source, which are not always exact repeats. Equal values may be shown once. Results filed as inconclusive are left out. Some compounds were tested as several samples or in several runs, with calls that do not always agree. The source made the active and inactive calls. How the source made its calls: active means hit-call score of the fitted dose curve at least 0.9, where 1 is the maximum; inconclusive means response in the unintended direction; inactive means score below 0.9.
# How the values were obtained:
# [1] = target: human Peripheral-type Benzodiazepine Receptor (PBR), TSPO (gene 706) (UniProt P30536); assay: NVS_MP_hPBR: NovaScreen (NVS) Membrane Protein Assay for human Peripheral-type Benzodiazepine Receptor (PBR) (AID 2283331);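 further: hits reduce radioligand binding relative to DMSO baseline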
# Procedure, shortened: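 Cell-free radioligand displacement, human colonic membranes, 1 h exposure. Filter radiodetection read-out. Single-concentration duplicates (25 uM), then concentration-response for actives; DMSO negative control.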
# [2] = target: rat Peripheral-type Benzodiazepine Receptor (PBR), Tspo (gene 24230) (UniProt P16257); assay: NVS_MP_rPBR: NovaScreen (NVS) Membrane Protein Assay for rat Peripheral-type Benzodiazepine Receptor (PBR) (AID 2283335)
# Procedure, shortened: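 Single-concentration duplicate screening at 25 uM preceded concentration-series retesting of actives. Binding of a specific radioligand to rat kidney membrane PBR was read by filtration radiodetection after 1 h, with plate-wise positive and negative controls.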
# [3] = NVS_IC_rCaBTZCHL: NovaScreen (NVS) Ion Channel Assay for Calcium Channel, Type L, Benzothiazepine Site (CaBTZCHL) (AID 2283337)
# Procedure, shortened: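 Benzothiazepine-site binding was assessed in a tissue-derived, cell-free rat cortical membrane system. After 1.5 h exposure, radioactivity retained on filters was quantified by scintillation; positive and negative controls accompanied every plate.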
# [4] = target: bovine Estrogen Receptor (ER), ESR1 (gene 407238) (UniProt P49884); assay: NVS_NR_bER: NovaScreen (NVS) Nuclear Receptor Binding Assay for bovine Estrogen Receptor (ER) (AID 2283345);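 further: actives lower the bound radioligand count which means they displace the ER ligand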
# Procedure, shortened: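 Displacement of a radioligand from estrogen receptor in bovine uterine membrane preparations; scintillation signal taken at 18 hours, DMSO as baseline. Single-concentration duplicates (25 uM) preceded concentration-response follow-up of actives.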
# [5] = target: chimpanzee Androgen Receptor (AR), AR (gene 747460) (UniProt O97775); assay: NVS_NR_cAR: NovaScreen (NVS) Nuclear Receptor Binding Assay for chimpanzee Androgen Receptor (AR) (AID 2283346);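 further: radioligand displacement from AR measured by scintillation counting in a cell-free assay; a loss of bound radioligand signal versus DMSO counts as binding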
# Procedure, shortened: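 Radioligand binding to chimpanzee AR expressed in Sf9/Sf21 cells, cell-free, measured 72 h after dosing by lysate-based scintillation counting. Loss of signal vs DMSO; initial duplicate screen at 25 uM, actives retested in concentration series.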
# [6] = target: Estrogen receptor (Homo sapiens) (UniProt P03372); assay: NVS_NR_hER: NovaScreen (NVS) Nuclear Receptor Binding Assay for human Estrogen Receptor (ER) (AID 2283348)
# Procedure, shortened: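 MCF7-derived receptor extract, radiolabelled ligand, competitive displacement. Read: scintillation counts at 18 h. DMSO = negative control/baseline. Primary 25 uM duplicate; follow-up concentration–response.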
# [7] = target: Estrogen receptor (Homo sapiens) (UniProt P03372); assay: OT_ER_ERaERa_1440: Odyssey Thera (OT) 24-hour HEK293T Protein-Complementation Assay for Estrogen Receptor-alpha/-alpha Homodimer (AID 2283349);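 further: hits raise fluorescence above DMSO for agonists and antagonists alike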
# Procedure, shortened: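 Cells (HEK293T) carrying the fragment-tagged ERα LBD (aa 310-547) pair are treated with chemical for 24 hours. Nuclear and/or cytoplasmic fluorescence is then quantified on a laser scanning cytometer. Activity is scored as signal gain against DMSO.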
# [8] = target: Estrogen receptor (Homo sapiens) (UniProt P03372); assay: OT_ER_ERaERa_0480: Odyssey Thera (OT) 8-hour HEK293T Protein-Complementation Assay for Estrogen Receptor-alpha/-alpha Homodimer (AID 2283351);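 further: rise in fluorescence from reassembled reporter fragments on ERα LBD homodimer in nucleus or whole cell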
# Procedure, shortened: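 Measures ERα LBD (aa 310-547) homodimer complementation in stably transfected HEK293T at 8 h post-dose, with fluorescence intensity quantified on a laser scanning cytometer relative to DMSO controls.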
# [9] = target: Estrogen receptor (Homo sapiens) + Estrogen receptor beta (Homo sapiens) (UniProt P03372+Q92731); assay: OT_ER_ERaERb_0480: Odyssey Thera (OT) 8-hour HEK293T Protein-Complementation Assay for Estrogen Receptor-alpha/-beta Heterodimer (AID 2283352)
# Procedure, shortened: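 Fluorescence increase from reconstituted reporter fragments, quantified by laser scanning cytometer, reflects ER-alpha/ER-beta heterodimer formation in human HEK293T cells. Exposure 8 h; positive-direction fitting against DMSO vehicle.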
# [10] = target: Androgen Receptor/SRC-1 Co-activator, AR (gene 367) (UniProt P10275); assay: OT_AR_ARSRC1_0960: Odyssey Thera (OT) 16-hour HEK293T Protein-Complementation Assay for Androgen Receptor/SRC-1 Co-activator (AID 2283353);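 further: actives raise the signal above DMSO so potency reflects increased AR and SRC-1 complex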
# Procedure, shortened: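 Sixteen-hour cell assay: Venus halves fused to AR and SRC-1 in HEK293T report binding. Images at 488/635 nm give an N/C ratio in the 488 nm channel over ≥400 cells, analysed as signal increase over DMSO.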
# [11] = target: rat Thyrotropin Releasing Hormone Receptor (TRH), Trhr (gene 25570) (UniProt Q01717); assay: NVS_GPCR_rTRH: NovaScreen (NVS) G Protein-Coupled Receptor Assay for rat Thyrotropin Releasing Hormone Receptor (TRH) (AID 2283329);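 further: hit means lower bound tracer signal versus DMSO baseline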
# Procedure, shortened: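 Competitive radioligand binding on rat forebrain membrane preparations, with filtration and scintillation readout after 4 h. Primary testing in duplicate at 25 uM; actives confirmed in concentration-response. DMSO defined baseline.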
# [12] = target: rat Opioid Receptor, Non-selective Binding, Oprm1 (gene 25601) (UniProt P33535); assay: NVS_GPCR_rOpiate_NonSelective: NovaScreen (NVS) G Protein-Coupled Receptor Assay for rat Opioid Receptor, Non-selective Binding (AID 2283318)
# Procedure, shortened: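 Filter-based radioligand displacement using rat forebrain membrane preparations, measured 1.5 h post-dosing. Single-concentration duplicate screen at 25 uM, follow-up in concentration series; activity taken as signal loss relative to DMSO.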
# [13] = target: Sodium channel protein type 1 subunit alpha (Rattus norvegicus) (UniProt P04774); assay: NVS_IC_rNaCh_site2: NovaScreen (NVS) Ion Channel Assay for rat Sodium Channel, Site 2 (NaCh) (AID 2283322);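 further: hit means loss of radioligand binding signal relative to DMSO so AC50 marks displacement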
# Procedure, shortened: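 Initial duplicate single-point testing at 25 uM, followed by concentration-response runs for actives. Binding of radioligand to rat forebrain membranes quantified after 1 h via filter-based radiodetection.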
# [14] = target: rat Gamma-Aminobutyric Acid Type A Receptor, Non-Selective (GABAR-NonSelective), Gabra1 (gene 29705) (UniProt P62813); assay: NVS_LGIC_rGABAR_NonSelective: NovaScreen (NVS) Ligand-Gated Ion Channel Assay for rat Gamma-Aminobutyric Acid Type A Receptor, Non-Selective (GABAR-NonSelective) (AID 2283326)
# Procedure, shortened: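 Compounds were first screened in duplicate at 25 uM, with actives run as singleton concentration series (max 50 uM). Binding of a radioligand to rat whole-brain GABA-A preparation was measured by filtration and scintillation counting after 1 h, DMSO baseline.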
# [15] = target: Voltage-gated inwardly rectifying potassium channel KCNH2 (Homo sapiens) (UniProt Q12809); assay: NVS_IC_hKhERGCh: NovaScreen (NVS) Ion Channel Assay for human Potassium Channel ERG (KhERGCh) (AID 2283333)
# Procedure, shortened: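 Membranes from CHO cells expressing human ERG; displacement of radioligand measured by filtration and scintillation after 0.75 h. Single-concentration duplicate screen at 25 uM, then concentration-response for actives; DMSO baseline.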
# [16] = tested on: guinea pig Histamine Receptor (H2), gene 100729734; assay: NVS_GPCR_gH2: NovaScreen (NVS) G Protein-Coupled Receptor Assay for guinea pig Histamine Receptor (H2) (AID 2283342)
# Procedure, shortened: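 Guinea pig striatal membrane preparation with specific radioligand; bound counts measured by filtration and scintillation 1 h post-dosing, DMSO as baseline. Chemicals passing a 25 uM duplicate screen were titrated to a 50 uM maximum.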
# NCBI gene 100848466 = assay: NVS_NR_bPR: NovaScreen (NVS) Nuclear Receptor Binding Assay for bovine Progextron Receptor (PR) (AID 2283343)
# Procedure, shortened: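 Scintillation counts of bound radioligand were read 18 hours after chemical addition to membranes extracted from bovine uterus. Displacement was scored as loss of signal relative to DMSO controls. Screening began at 25 uM in duplicate.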
# [17] = target: human Constitutive Androstane Receptor (CAR), NR1I3 (gene 9970) (UniProt Q14994); assay: NVS_NR_hCAR_Antagonist: NovaScreen (NVS) Nuclear Receptor Binding Assay for human Constitutive Androstane Receptor Antagonism (CAR) (AID 2283344)
# Procedure, shortened: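 Single 25 uM duplicate primary screen, with concentration-series follow-up on actives. Cell-free binding format run in antagonist mode, TR-FRET signal taken 1 h post-dose; activity is signal loss relative to DMSO.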
# Sequence of rat Thyrotropin Releasing Hormone Receptor (TRH), Trhr (gene 25570) (Q01717 whole entry, looked up): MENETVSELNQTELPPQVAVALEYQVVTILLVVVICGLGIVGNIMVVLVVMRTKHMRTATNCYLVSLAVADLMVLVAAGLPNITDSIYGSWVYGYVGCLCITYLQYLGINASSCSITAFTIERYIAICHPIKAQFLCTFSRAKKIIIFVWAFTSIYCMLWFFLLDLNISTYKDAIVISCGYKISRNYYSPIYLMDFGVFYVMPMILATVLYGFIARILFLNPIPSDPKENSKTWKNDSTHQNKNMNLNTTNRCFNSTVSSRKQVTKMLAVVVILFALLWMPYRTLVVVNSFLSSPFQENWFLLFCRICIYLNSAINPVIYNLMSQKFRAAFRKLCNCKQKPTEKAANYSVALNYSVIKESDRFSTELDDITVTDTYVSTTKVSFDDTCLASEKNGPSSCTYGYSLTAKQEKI
# Sequence of rat Peripheral-type Benzodiazepine Receptor (PBR), Tspo (gene 24230) (P16257 whole entry, looked up): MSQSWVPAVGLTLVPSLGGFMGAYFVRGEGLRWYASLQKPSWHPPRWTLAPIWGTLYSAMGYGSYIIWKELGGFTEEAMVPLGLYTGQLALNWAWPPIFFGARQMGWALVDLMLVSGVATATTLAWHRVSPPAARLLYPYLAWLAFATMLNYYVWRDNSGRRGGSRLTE
# Sequence of Estrogen receptor (Homo sapiens) + Estrogen receptor beta (Homo sapiens) (P03372 whole entry, looked up, the tested form may be a part): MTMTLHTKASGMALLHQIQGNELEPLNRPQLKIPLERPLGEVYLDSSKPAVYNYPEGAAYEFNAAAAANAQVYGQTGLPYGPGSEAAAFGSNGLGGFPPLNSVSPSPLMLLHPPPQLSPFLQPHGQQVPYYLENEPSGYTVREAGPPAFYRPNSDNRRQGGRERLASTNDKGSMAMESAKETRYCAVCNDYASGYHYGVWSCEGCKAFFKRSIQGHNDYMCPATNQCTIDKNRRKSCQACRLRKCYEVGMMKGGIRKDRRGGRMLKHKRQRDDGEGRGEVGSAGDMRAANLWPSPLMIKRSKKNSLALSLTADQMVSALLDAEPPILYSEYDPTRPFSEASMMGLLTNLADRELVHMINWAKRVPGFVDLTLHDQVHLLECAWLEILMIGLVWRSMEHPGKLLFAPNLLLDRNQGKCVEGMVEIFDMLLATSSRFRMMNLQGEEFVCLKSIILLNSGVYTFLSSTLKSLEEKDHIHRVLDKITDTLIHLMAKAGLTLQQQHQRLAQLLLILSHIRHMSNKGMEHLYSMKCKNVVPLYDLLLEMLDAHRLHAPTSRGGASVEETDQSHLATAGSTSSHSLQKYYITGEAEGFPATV
# Sequence of Estrogen receptor (Homo sapiens) + Estrogen receptor beta (Homo sapiens) (Q92731 whole entry, looked up, the tested form may be a part): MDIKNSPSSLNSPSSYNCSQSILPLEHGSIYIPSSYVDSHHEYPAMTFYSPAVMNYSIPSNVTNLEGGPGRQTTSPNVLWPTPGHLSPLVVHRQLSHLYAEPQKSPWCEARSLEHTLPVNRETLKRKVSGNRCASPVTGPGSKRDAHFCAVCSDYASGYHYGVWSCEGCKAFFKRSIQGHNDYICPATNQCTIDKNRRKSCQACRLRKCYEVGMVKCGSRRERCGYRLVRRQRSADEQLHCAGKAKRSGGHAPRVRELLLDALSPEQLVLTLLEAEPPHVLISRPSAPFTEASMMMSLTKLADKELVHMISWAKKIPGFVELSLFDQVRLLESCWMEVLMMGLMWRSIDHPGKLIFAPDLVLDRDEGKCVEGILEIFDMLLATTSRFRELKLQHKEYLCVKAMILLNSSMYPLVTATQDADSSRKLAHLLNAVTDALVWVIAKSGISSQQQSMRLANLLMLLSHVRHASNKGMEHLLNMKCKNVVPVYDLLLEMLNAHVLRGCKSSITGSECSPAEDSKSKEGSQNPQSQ
# Sequence of Estrogen receptor (Homo sapiens) (P03372 whole entry, looked up, the tested form may be a part): as the sequence (P03372 whole entry, looked up, the tested form may be a part) above
# Sequence of human Peripheral-type Benzodiazepine Receptor (PBR), TSPO (gene 706) (P30536 whole entry, looked up): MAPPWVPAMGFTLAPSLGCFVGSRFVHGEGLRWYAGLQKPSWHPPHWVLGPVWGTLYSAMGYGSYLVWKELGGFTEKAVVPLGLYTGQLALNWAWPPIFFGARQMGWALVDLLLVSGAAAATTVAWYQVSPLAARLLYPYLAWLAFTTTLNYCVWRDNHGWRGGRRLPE
# Sequence of Androgen Receptor/SRC-1 Co-activator, AR (gene 367) (P10275 whole entry, looked up, the tested form may be a part): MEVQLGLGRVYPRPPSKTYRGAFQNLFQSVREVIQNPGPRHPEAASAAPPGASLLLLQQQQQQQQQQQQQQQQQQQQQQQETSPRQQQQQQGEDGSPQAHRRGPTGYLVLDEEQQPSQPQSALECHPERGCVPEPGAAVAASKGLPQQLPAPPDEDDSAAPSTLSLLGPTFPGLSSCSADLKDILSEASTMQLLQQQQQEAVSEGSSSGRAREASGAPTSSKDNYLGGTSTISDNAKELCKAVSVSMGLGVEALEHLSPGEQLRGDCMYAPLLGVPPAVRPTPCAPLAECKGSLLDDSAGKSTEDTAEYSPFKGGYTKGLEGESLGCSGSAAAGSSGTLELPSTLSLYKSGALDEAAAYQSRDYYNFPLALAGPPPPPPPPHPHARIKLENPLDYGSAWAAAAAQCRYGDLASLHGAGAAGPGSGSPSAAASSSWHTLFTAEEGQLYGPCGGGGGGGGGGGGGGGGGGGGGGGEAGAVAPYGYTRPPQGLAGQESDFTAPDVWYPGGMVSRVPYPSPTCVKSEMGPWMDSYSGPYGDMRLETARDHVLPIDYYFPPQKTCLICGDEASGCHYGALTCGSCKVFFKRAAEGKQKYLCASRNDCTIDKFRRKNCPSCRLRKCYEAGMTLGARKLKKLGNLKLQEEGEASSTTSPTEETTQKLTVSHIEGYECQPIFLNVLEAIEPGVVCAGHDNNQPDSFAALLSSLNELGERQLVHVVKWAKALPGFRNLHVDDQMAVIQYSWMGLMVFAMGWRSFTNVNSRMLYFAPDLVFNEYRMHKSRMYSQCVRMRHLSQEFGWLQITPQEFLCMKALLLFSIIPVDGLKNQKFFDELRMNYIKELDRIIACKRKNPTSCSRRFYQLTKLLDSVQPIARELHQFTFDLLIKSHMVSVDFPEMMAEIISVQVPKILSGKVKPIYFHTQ
# Sequence of bovine Estrogen Receptor (ER), ESR1 (gene 407238) (P49884 whole entry, looked up): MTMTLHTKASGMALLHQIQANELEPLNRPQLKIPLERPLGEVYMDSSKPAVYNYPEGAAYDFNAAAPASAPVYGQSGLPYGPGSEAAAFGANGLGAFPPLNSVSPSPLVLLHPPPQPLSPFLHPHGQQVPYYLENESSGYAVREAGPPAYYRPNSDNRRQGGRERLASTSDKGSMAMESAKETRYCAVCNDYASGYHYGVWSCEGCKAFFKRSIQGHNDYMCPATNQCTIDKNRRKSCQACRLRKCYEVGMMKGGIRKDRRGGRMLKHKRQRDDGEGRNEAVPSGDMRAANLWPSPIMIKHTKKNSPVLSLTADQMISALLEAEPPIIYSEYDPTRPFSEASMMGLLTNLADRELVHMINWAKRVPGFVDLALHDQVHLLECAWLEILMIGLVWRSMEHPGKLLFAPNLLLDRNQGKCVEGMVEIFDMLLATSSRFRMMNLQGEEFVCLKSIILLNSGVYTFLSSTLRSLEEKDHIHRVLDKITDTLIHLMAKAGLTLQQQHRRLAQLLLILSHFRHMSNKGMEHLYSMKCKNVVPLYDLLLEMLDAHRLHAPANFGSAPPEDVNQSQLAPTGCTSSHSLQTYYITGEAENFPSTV
# Sequence of chimpanzee Androgen Receptor (AR), AR (gene 747460) (O97775 whole entry, looked up): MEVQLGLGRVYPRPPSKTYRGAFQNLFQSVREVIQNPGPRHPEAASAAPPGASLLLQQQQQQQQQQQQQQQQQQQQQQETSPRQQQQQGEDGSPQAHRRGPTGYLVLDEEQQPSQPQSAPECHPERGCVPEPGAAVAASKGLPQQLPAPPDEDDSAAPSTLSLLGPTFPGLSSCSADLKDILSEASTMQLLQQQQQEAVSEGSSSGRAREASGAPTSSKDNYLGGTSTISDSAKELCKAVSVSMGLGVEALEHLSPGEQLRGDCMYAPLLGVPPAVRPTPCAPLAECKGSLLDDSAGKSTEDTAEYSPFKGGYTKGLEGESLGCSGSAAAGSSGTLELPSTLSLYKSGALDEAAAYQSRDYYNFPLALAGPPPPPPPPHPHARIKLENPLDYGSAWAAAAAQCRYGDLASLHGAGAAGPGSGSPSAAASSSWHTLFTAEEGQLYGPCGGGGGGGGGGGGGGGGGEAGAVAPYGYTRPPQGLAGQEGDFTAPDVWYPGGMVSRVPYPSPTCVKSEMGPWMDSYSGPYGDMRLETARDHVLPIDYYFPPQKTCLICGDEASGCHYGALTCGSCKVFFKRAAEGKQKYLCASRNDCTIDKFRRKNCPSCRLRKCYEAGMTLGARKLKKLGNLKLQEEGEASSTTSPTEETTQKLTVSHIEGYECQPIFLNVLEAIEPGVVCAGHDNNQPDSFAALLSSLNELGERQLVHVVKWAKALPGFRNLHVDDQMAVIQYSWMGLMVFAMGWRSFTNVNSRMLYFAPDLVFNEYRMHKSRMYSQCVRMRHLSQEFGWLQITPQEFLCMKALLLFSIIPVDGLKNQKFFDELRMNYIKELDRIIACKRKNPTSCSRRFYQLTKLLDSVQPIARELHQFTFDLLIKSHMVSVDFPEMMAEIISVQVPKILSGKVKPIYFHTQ
smiles,measurement,setting,value
O=C1OC2(c3ccc(O)cc3Oc3cc(O)ccc32)c2ccccc21,AC50,[1],25 µM (active) and 9.1 µM (active)
same,AC50,[2],15.1 µM (active)
same,outcome,[3],inactive
same,AC50,[4],15.8 µM (active)
same,AC50,[5],13.5 µM (active)
same,outcome,[5],inactive
same,AC50,[6],9.78 µM (active)
same,outcome,[6],inactive
same,outcome,[7],inactive
same,outcome,[8],inactive
CCCCCCOc1ccc(O)cc1,AC50,[1],7.77 µM (active)
same,AC50,[2],6.49 µM (active)
same,outcome,[4],inactive
same,AC50,[6],12 µM (active)
same,AC50,[7],13.6 µM (active)
same,AC50,[8],18.3 µM (active)
same,AC50,[9],12 µM (active)
same,AC50,[10],75.1 µM (active)
C1CCCNCC1,outcome,[11],inactive
same,outcome,[7],inactive
same,outcome,[8],inactive
CCCCCC(=O)O[C@]1(C(C)=O)CC[C@H]2[C@@H]3CCC4=CC(=O)CC[C@]4(C)[C@H]3CC[C@@]21C,outcome,[11],inactive
same,outcome,[4],inactive
same,AC50,[5],1.12 µM (active)
same,outcome,[7],inactive
same,outcome,[9],inactive
CCc1cccc(O)c1,outcome,[11],inactive
same,outcome,[2],inactive
same,outcome,[6],inactive
same,outcome,[7],inactive
same,outcome,[8],inactive
same,outcome,[9],inactive
CC(C)C(=O)c1ccccc1,outcome,[11],inactive
same,outcome,[7],inactive
same,outcome,[8],inactive
same,outcome,[9],inactive
O=C(c1ccc(OCCN2CCCCC2)cc1)c1c(-c2ccc(O)cc2)sc2cc(O)ccc12,AC50,[12],3.64 µM (active)
same,AC50,[13],0.869 µM (active)
same,outcome,[14],inactive
same,outcome,[11],inactive
same,AC50,[15],5.34 µM (active)
same,AC50,[2],6.31 µM (active)
same,outcome,[3],inactive
same,AC50,[16],4.18 µM (active)
same,outcome,NCBI gene 100848466,inactive
same,AC50,[17],38.5 µM (active)
same,AC50,[5],25 µM (active)
same,outcome,[5],inactive
Nc1ccc(N)c([N+](=O)[O-])c1,AC50,[1],3.27 µM (active) and 1.74 µM (active)
same,AC50,[2],1.02 µM (active)
same,outcome,[2],inactive
same,outcome,[3],inactive
CC1(C)[C@H](C=C(Cl)Cl)[C@H]1C(=O)OCc1cccc(Oc2ccccc2)c1,outcome,[2],inactive
CC(C)(C)c1cccc(O)c1,outcome,[11],inactive
same,outcome,[5],inactive
same,outcome,[6],inactive
same,outcome,[7],inactive
same,AC50,[8],60.2 µM (active)
same,outcome,[10],inactive
CCCCCC1C(=O)CCC1CC(=O)OC (stereo not drawn),AC50,[2],11.6 µM (active) and 25 µM (active)
same,outcome,[3],inactive
same,AC50,[5],17.7 µM (active)
same,outcome,[7],inactive
same,outcome,[8],inactive
CCCc1ccc(N)cc1,outcome,[11],inactive
same,outcome,[7],inactive
same,outcome,[8],inactive
same,outcome,[9],inactive
NC(N)=S,outcome,[11],inactive
same,outcome,[7],inactive
same,outcome,[8],inactive
CCC(C)(C)c1cc(O)c(C(C)(C)CC)cc1O,outcome,[4],inactive
same,outcome,[6],inactive
Cc1cc(O)c2c(c1)C(=O)c1cc(O)cc(O)c1C2=O,outcome,[4],inactive
CCCCCCCCCCCCOCCOS(=O)(=O)O,outcome,[4],inactive
same,AC50,[6],22.8 µM (active)
same,outcome,[7],inactive
same,outcome,[8],inactive
CC(C)(CO)CO,outcome,[4],inactive
same,outcome,[7],inactive
same,outcome,[8],inactive
same,outcome,[9],inactive
same,outcome,[10],inactive
